Records with an inconclusive call do not appear. The source made the active and inactive calls. How the source made its calls: active means hit-call score of the fitted dose curve at least 0.9, where 1 is the maximum; inconclusive means response in the unintended direction; inactive means score below 0.9.
How the values were obtained:
[1] = biological target: rat Androgen Receptor (AR), Ar (gene 24208) (UniProt P15207); assay: NVS_NR_rAR: NovaScreen (NVS) Nuclear Receptor Binding Assay for rat Androgen Receptor (AR) (AID 2283366)
Outline: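 Actives from a duplicate single-concentration (25 uM) primary run went on to concentration series. Displacement of radioligand was counted by filtration and scintillation, 18 h post-dose, using prostate extracts from testosterone-pretreated rats, with DMSO as baseline.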

[2] = biological target: guinea pig Sigma Receptor, Non-selective Binding, SIGMAR1 (gene 100135589) (UniProt Q60492); assay: NVS_OR_gSIGMA_NonSelective: NovaScreen (NVS) Nuclear Receptor Binding Assay for guinea pig Sigma Receptor, Non-selective Binding (AID 2283367)
Outline: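 Membranes from guinea pig brain incubated with radioligand and test chemical for 1 h, then filtered and scintillation-counted. Duplicate primary testing at 25 uM, with concentration-series follow-up for actives.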

[3] = test system: guinea pig Dopamine Transporter (DAT), gene 100714898; assay: NVS_TR_gDAT: NovaScreen (NVS) Transporter Assay for guinea pig Dopamine Transporter (DAT) (AID 2283369);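 further: active compounds lower bound radioligand signal relative to DMSO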
Outline: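 Guinea pig striatal membranes, cell-free radioligand binding with filter-based scintillation counting, read 2 h after dosing. Loss of signal versus DMSO baseline; single-concentration primary (25 uM) then concentration-response up to 50 uM.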

[4] = biological target: rat Serotonin Transporter (SERT), Slc6a4 (gene 25553) (UniProt P31652); assay: NVS_TR_rSERT: NovaScreen (NVS) Transporter Assay for rat Serotonin Transporter (SERT) (AID 2283375)
Outline: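 Rat forebrain membranes; radioligand displacement at SERT read by filter-based scintillation counting, 1 h after dosing. Screened in duplicate at 25 uM, actives then run in concentration series; loss of signal versus DMSO baseline.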

[5] = biological target: human Norepinephrine Transporter (NET), SLC6A2 (gene 6530) (UniProt P23975); assay: NVS_TR_hNET: NovaScreen (NVS) Transporter Assay for human Norepinephrine Transporter (NET) (AID 2283377);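 further: cell-free membrane protein extracted from CHO cells expressing human NET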
Outline: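 CHO cell extracts expressing the transporter; tritiated or iodinated tracer displaced competitively; filtration plus scintillation readout at 1 h. Single-point duplicates at 25 uM, concentration series for follow-up; activity = signal drop relative to DMSO.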

Chain of guinea pig Sigma Receptor, Non-selective Binding, SIGMAR1 (gene 100135589) (Q60492 whole entry, looked up): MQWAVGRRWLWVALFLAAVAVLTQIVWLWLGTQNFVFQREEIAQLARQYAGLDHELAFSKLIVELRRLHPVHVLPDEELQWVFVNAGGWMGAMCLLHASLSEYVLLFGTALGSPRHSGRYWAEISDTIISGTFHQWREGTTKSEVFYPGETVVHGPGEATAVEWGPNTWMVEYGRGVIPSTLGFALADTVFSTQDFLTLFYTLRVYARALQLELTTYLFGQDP
Chain of rat Androgen Receptor (AR), Ar (gene 24208) (P15207 whole entry, looked up): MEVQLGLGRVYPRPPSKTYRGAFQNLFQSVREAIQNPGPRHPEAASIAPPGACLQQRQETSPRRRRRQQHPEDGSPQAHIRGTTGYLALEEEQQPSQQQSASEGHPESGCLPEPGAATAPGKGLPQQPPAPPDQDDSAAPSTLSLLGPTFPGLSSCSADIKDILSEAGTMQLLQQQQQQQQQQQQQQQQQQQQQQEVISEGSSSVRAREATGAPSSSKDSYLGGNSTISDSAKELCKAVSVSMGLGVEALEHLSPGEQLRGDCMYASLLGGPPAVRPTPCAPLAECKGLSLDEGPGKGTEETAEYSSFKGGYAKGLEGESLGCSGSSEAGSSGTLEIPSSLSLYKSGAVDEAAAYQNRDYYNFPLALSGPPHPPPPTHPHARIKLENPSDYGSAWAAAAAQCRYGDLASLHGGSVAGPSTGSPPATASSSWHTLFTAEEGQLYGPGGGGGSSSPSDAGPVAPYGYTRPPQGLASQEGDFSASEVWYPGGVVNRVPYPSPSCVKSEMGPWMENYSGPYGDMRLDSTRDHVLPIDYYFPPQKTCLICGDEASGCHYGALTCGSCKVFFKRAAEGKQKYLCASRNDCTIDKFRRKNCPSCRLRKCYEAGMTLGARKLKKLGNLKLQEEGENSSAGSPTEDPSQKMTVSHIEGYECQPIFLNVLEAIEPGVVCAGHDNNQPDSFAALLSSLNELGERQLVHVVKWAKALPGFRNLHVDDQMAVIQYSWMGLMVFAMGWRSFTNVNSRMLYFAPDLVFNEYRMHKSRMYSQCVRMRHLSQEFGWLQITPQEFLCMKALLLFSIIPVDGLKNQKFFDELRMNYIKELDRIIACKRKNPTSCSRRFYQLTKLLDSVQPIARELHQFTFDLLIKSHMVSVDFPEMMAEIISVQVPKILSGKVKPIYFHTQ
Chain of human Norepinephrine Transporter (NET), SLC6A2 (gene 6530) (P23975 whole entry, looked up): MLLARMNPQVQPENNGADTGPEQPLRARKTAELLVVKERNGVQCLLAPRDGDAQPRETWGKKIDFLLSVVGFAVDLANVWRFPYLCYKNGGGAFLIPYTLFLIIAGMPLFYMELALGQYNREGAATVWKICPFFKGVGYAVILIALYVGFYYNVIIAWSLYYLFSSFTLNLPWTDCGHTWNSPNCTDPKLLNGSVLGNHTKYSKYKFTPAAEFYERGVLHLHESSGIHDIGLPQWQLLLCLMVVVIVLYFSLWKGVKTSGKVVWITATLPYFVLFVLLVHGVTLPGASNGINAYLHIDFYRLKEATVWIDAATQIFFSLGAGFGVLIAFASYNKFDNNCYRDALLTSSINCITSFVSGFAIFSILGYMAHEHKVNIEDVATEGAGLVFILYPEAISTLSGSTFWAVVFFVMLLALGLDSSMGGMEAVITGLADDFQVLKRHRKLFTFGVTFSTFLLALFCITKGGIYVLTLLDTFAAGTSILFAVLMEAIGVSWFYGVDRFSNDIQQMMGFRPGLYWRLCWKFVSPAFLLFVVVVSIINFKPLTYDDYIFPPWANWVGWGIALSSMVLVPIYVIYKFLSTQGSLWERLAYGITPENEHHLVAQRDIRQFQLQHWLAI
Chain of rat Serotonin Transporter (SERT), Slc6a4 (gene 25553) (P31652 whole entry, looked up): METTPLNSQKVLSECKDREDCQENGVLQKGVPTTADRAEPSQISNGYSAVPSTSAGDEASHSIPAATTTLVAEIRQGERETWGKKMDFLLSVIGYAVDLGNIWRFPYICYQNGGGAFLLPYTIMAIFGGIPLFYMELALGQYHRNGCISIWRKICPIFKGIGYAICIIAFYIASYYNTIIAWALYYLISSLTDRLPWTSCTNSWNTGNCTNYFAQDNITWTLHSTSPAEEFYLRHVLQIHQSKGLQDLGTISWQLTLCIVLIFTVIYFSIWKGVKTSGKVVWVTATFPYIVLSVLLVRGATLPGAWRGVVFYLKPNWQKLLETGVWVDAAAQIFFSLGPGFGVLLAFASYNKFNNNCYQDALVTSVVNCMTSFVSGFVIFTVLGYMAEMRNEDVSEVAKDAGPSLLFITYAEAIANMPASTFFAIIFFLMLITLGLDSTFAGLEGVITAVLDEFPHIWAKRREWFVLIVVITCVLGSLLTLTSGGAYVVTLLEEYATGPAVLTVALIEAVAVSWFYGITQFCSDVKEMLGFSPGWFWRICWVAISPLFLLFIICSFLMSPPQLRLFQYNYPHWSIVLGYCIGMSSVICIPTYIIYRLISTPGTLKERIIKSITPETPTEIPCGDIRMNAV

Q: `Oc1ccc(Cl)cc1Cc1cc(Cl)ccc1O` was tested. Which AC50 [1] did it give?
A: 1.42 µM (active)

Q: Which AC50 [1] does the source give for `CC(C)c1ccc2c(C(C)C)cc(C(C)C)c(S(=O)(=O)O)c2c1` here?
A: 7.33 µM (active)

Q: `S=C(NC1CCCCC1)NC1CCCCC1` was tested. Which AC50 [2] did it give?
A: 5.93 µM (active)

Q: How did the AC50 [2] turn out when `CCCCCCCCCCCCCCCC[N+](C)(C)CC` was run?
A: 1.23 µM (active)

Q: How did the AC50 [3] turn out when `c1ccc2c(c1)ccc1ncccc12` was run?
A: 34.7 µM (active)

Q: `COc1ccc2nc(N)sc2c1` was tested. Which outcome [3] did it give?
A: inactive

Q: How did the AC50 [4] turn out when `CC(C)(c1cc(Br)c(OCCO)c(Br)c1)c1cc(Br)c(OCCO)c(Br)c1` was run?
A: 2.88 µM (active)

Q: For `O=C(Nc1ccccc1SSc1ccccc1NC(=O)c1ccccc1)c1ccccc1`, which outcome [5] is on record?
A: inactive

Q: Which outcome [5] does the source give for `O=[N+]([O-])c1ccc(CO)cc1` here?
A: inactive
